According to the supplement of paper PMC6609913:
Structures can show the parent of a compound that is named as a salt. ± gives the standard deviation of the averaged measurements. Whole data set: some 1,300 compounds, median “normalised cell viability” near 1, cut for the lowest 2% near 0.15. This excerpt belongs to a sample that is enriched for the lowest values.

Test system: V-C8 + BRCA2 (BRCA2-proficient hamster cells)
Experiment: normalised cell viability (fraction of plate median); higher = more viable cells (less toxic)
Conditions: 5 µM
In short: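 Library drugs, held as 10 mM stocks in DMSO, were diluted to 5 μM in 100 μl medium and added to 96-well plates of V-C8 hamster cells, either lacking BRCA2 or with BRCA2 restored, 24 h after seeding. Plates ran for 3 days (screen 1) or 6 days (screen 2), alongside solvent-only wells. Viability came from a resazurin readout, median-plate normalised, as the mean of triplicate wells.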

Compound	normalised cell viability (treatment time: 3 days)	normalised cell viability (treatment time: 6 days)
O=S(=O)(O)CCS [Mesna]	1.06 ± 0.07	1.02 ± 0.024
O=C(CCCN1CCC(O)(c2ccc(Br)cc2)CC1)c1ccc(F)cc1 [Bromperidol]	0.976 ± 0.027	0.979 ± 0.038
CC(C)(C)NCC(O)COc1cccc2c1CCC(=O)N2 (stereo not drawn) [Carteolol hydrochloride]	1.06 ± 0.052	1.06 ± 0.044
COc1cc2c(cc1OC)C(=O)C(CC1CCN(Cc3ccccc3)CC1)C2 (stereo not drawn) [Donepezil hydrochloride]	1.007 ± 0.0092	1.05 ± 0.074
CN1CCC(OC(c2ccccc2)c2ccccc2)CC1 [Diphenylpyraline hydrochloride]	0.976 ± 0.11	1.04 ± 0.037
COC(=O)Nc1nc2cc(C(=O)c3cccs3)ccc2[nH]1 [Nocodazole]	0.143 ± 0.0097	0.132 ± 0.01
C1CCC(C(CC2CCCCN2)C2CCCCC2)CC1 (stereo not drawn) [Perhexiline maleate]	0.135 ± 0.0029	0.125 ± 0.015
COC(=O)Nc1nc2cc(Sc3ccccc3)ccc2[nH]1 [Fenbendazole]	0.183 ± 0.0078	0.179 ± 0.017
CCCCCCCCNC(C)C(O)c1ccc(SC(C)C)cc1 (stereo not drawn) [Suloctidil]	0.653 ± 0.045	0.743 ± 0.068
Nc1ccc(C(=O)NCC(=O)O)cc1 [Aminohippuric acid]	1.04 ± 0.027	1.11 ± 0.076
CC(C)COCC(CN(Cc1ccccc1)c1ccccc1)N1CCCC1 (stereo not drawn) [Bepridil hydrochloride]	0.938 ± 0.069	0.828 ± 0.035
N=C(N)NC(=N)NCCc1ccccc1 [Phenformin hydrochloride]	1.01 ± 0.029	0.9752 ± 0.0082
CNC(=C[N+](=O)[O-])NCCSCc1csc(CN(C)C)n1 [Nizatidine]	1 ± 0.012	1.05 ± 0.042
CC(C)NCC(O)c1cc(O)cc(O)c1 (stereo not drawn) [Metaproterenol sulfate, orciprenaline sulfate]	1.03 ± 0.023	1.04 ± 0.02
NS(=O)(=O)c1cc(Cl)c(Cl)c(S(N)(=O)=O)c1 [Dichlorphenamide]	1.09 ± 0.05	0.961 ± 0.035
O=C1c2c(O)cccc2Cc2cccc(O)c21 [Anthralin]	0.979 ± 0.036	0.978 ± 0.018
O=C(Oc1cccc2cccnc12)c1ccccc1 [Benzoxiquine]	0.791 ± 0.052	0.738 ± 0.056
Cc1cc2cc3c(C)cc(=O)oc3c(C)c2o1 [Trioxsalen]	0.991 ± 0.036	0.818 ± 0.12
O=C(O)CCC(=O)Nc1ccc(S(=O)(=O)Nc2nccs2)cc1 [Succinylsulfathiazole]	0.979 ± 0.083	1.04 ± 0.04
COc1ccc(C(=O)CC(=O)c2ccc(C(C)(C)C)cc2)cc1 [Avobenzone]	1.02 ± 0.057	1.04 ± 0.12
CCN(CCO)CCCC(C)Nc1ccnc2cc(Cl)ccc12 (stereo not drawn) [Hydroxychloroquine sulfate]	0.606 ± 0.024	0.666 ± 0.032
C[C@@H]1CCC[C@H](C)N1NC(=O)c1ccc(Cl)c(S(N)(=O)=O)c1 [Clopamide]	1.22 ± 0.11	0.9899 ± 0.0083
C=C(NC(=O)C(=C)NC(=O)c1csc(C2=N[C@@H]3c4csc(n4)[C@H]4NC(=O)c5csc(n5)[C@H]([C@](C)(O)[C@@H](C)O)NC(=O)[C@H]5CSC(=N5)/C(=C/C)NC(=O)[C@H]([C@@H](C)O)NC(=O)c5csc(n5)[C@]3(CC2)NC(=O)[C@H](C)NC(=O)C(=C)NC(=O)[C@H](C)NC(=O)[C@H]([C@@H](C)CC)N[C@@H]2C=Cc3c([C@H](C)O)cc(nc3[C@H]2O)C(=O)O[C@@H]4C)n1)C(N)=O [Thiostrepton]	0.135 ± 0.0082	0.126 ± 0.013

Compound	normalised cell viability (treatment time: 3 days)	normalised cell viability (treatment time: 6 days)
Clc1ccc(COC(Cn2ccnc2)c2ccc(Cl)cc2Cl)cc1 (stereo not drawn) [Econazole nitrate]	1 ± 0.025	1.04 ± 0.049
N=C(N)N/N=C/c1c(Cl)cccc1Cl [Guanabenz acetate]	1.1 ± 0.022	1.01 ± 0.082
O=C1c2cccc(O)c2C(=O)c2c(O)cccc21 [1,8-Dihydroxyanthraquinone]	0.853 ± 0.051	0.914 ± 0.076
CNNCc1ccc(C(=O)NC(C)C)cc1 [Procarbazine hydrochloride]	0.879 ± 0.049	0.956 ± 0.099
CN(N=O)C(=O)N[C@@H](C=O)[C@@H](O)[C@H](O)[C@H](O)CO [Streptozotocin]	1.07 ± 0.073	1.06 ± 0.053
COC(=O)C1=C(C)NC(C)=C(C(=O)OC2CCCN(Cc3ccccc3)C2)C1c1cccc([N+](=O)[O-])c1 (stereo not drawn) [Benidipine hydrochloride]	0.988 ± 0.065	0.97 ± 0.04
CCCC1O[C@@H]2C[C@H]3[C@@H]4CCC5=CC(=O)C=C[C@]5(C)[C@H]4[C@@H](O)C[C@]3(C)[C@]2(C(=O)CO)O1 (stereo partly drawn) [Budesonide]	0.9516 ± 0.0071	0.936 ± 0.024
Nc1c2ccccc2nc2ccccc12 [Aminacrine]	0.139 ± 0.0043	0.156 ± 0.024
CC(C)NCC(O)c1ccc(O)c(O)c1 (single isomer, unassigned; (+)) [(+)-Isoproterenol (+)-bitartrate salt]	1 ± 0.048	1.05 ± 0.07
CNC(=O)c1c(I)c(C(=O)NCC(=O)Nc2c(I)c(C(=O)O)c(I)c(C(=O)NCCO)c2I)c(I)c(N(C)C(C)=O)c1I [Ioxaglic acid]	1 ± 0.058	1.11 ± 0.086
CCN(CC)CCOC(=O)C1(c2ccc([N+](=O)[O-])cc2)CCCC1 [Nitrocaramiphen hydrochloride]	1.06 ± 0.024	1.038 ± 0.0056
COc1ccc2[nH]cc(CCNC(C)=O)c2c1 [Melatonin]	1.22 ± 0.097	0.928 ± 0.048
CCC1NC(=O)c2cc(S(N)(=O)=O)c(Cl)cc2N1 (stereo not drawn) [Quinethazone]	0.989 ± 0.058	0.989 ± 0.073
COC(=O)Nc1nc2ccc(SC(C)C)cc2[nH]1 [Methiazole]	0.231 ± 0.016	0.245 ± 0.017
N#Cc1ccc(C2CCCc3cncn32)cc1 (stereo not drawn) [Fadrozole hydrochloride]	0.955 ± 0.11	0.949 ± 0.078
N=C(N)NCC1COC2(CCCCC2)O1 (stereo not drawn) [Guanadrel sulfate]	1.06 ± 0.038	1.03 ± 0.041
O=C1c2c(O)ccc(O)c2C(=O)c2c(NCCNCCO)ccc(NCCNCCO)c21 [Mitoxantrone dihydrochloride]	0.123 ± 0.0098	0.124 ± 0.0098
CCCC(=O)Nc1ccc(OCC(O)CNC(C)C)c(C(C)=O)c1 (stereo not drawn) [Acebutolol hydrochloride]	0.99 ± 0.034	1.04 ± 0.012
CCN1CCCC1CNC(=O)c1cc(S(=O)(=O)CC)c(N)cc1OC (stereo not drawn) [Amisulpride]	0.974 ± 0.017	0.991 ± 0.058
Nc1ccn([C@@H]2O[C@H](CO)[C@@H](O)C2(F)F)c(=O)n1 [Gemcitabine]	0.212 ± 0.014	0.183 ± 0.0099
COC(=O)C1=C(C)NC(C)=C(C(=O)OC(C)C)C1c1cccc2nonc12 (stereo not drawn) [Isradipine]	1.02 ± 0.032	0.9264 ± 0.0066
C[C@@H](O)[C@H]1C(=O)N2C(C(=O)O)=C(S[C@@H]3CN[C@H](C(=O)N(C)C)C3)[C@H](C)[C@H]12 [Meropenem]	1.02 ± 0.037	1.04 ± 0.053
O=C(Nc1cccc2c(=O)cc(-c3nnn[nH]3)oc12)c1ccc(OCCCCc2ccccc2)cc1 [Pranlukast]	1.06 ± 0.05	1.08 ± 0.049

Compound	normalised cell viability (treatment time: 3 days)	normalised cell viability (treatment time: 6 days)
Cc1cc(=O)n(-c2ccccc2)n1C [Antipyrine]	0.997 ± 0.038	1.02 ± 0.046
CC(C)[C@H]1CC[C@H](C(=O)N[C@H](Cc2ccccc2)C(=O)O)CC1 [Nateglinide]	1.04 ± 0.051	1.04 ± 0.091
CN1[C@@H]2CC[C@H]1C[C@@H](OC(=O)c1c[nH]c3ccccc13)C2 [Tropisetron HCl]	1.05 ± 0.12	1.24 ± 0.074
CC(C)(C)NCC(O)c1cc(O)cc(O)c1 (stereo not drawn) [Terbutaline hemisulfate]	0.45 ± 0.037	0.5206 ± 0.0045
NC12CC3CC(CC(C3)C1)C2 [Adamantamine fumarate]	0.885 ± 0.035	0.95 ± 0.053
C=C1/C(=C\C=C2/CCC[C@]3(C)[C@@H]([C@H](C)CCCC(C)C)CC[C@@H]23)C[C@@H](O)C[C@@H]1O [Alfacalcidol]	0.751 ± 0.062	0.719 ± 0.094
CCCCC(C)(O)C/C=C/[C@H]1[C@H](O)CC(=O)[C@@H]1CCCCCCC(=O)OC (mixture of isomers) [Misoprostol]	0.976 ± 0.09	1.03 ± 0.024
CCCCCCC[N+](CC)(CC)CCCCc1ccc(Cl)cc1 [Clofilium tosylate]	0.897 ± 0.063	0.935 ± 0.094
Cc1c(Cl)cccc1Nc1ncccc1C(=O)O [Clonixin Lysinate]	0.938 ± 0.067	0.983 ± 0.046
CCN(CC)CCCC(C)Nc1ccnc2cc(Cl)ccc12 (stereo not drawn) [Chloroquine diphosphate]	0.852 ± 0.023	0.938 ± 0.082
CC(C)c1c(C(=O)Nc2ccccc2)c(-c2ccccc2)c(-c2ccc(F)cc2)n1CC[C@@H](O)C[C@@H](O)CC(=O)O [Atorvastatin]	0.701 ± 0.01	0.743 ± 0.017
OCCN1CCN(CCCN2c3ccccc3Sc3ccc(C(F)(F)F)cc32)CC1 [Fluphenazine dihydrochloride]	0.825 ± 0.062	0.662 ± 0.096
O=C(O[C@@H]1C[C@@H]2C[C@H]3C[C@H](C1)N2CC3=O)c1c[nH]c2ccccc12 [Dolasetron mesilate]	1.06 ± 0.19	1.02 ± 0.03
CC(=O)Nc1c(I)c(NC(C)=O)c(I)c(C(=O)O)c1I [Diatrizoic acid dihydrate]	0.996 ± 0.035	1.05 ± 0.077
CC(=O)OCC(=O)[C@@]1(O)[C@H](C)C[C@H]2[C@@H]3CCC4=CC(=O)C=C[C@]4(C)[C@@]3(F)[C@@H](O)C[C@@]21C [Dexamethasone acetate]	1.08 ± 0.057	1.02 ± 0.056
O=C(CCCCCCC(=O)Nc1ccccc1)NO [Vorinostat]	0.132 ± 0.0091	0.17 ± 0.021
CCCN[C@H]1CCc2nc(N)sc2C1 [Pramipexole]	0.9625 ± 0.0076	0.987 ± 0.022
CCN(CC)CCOCCOC(=O)C1(c2ccccc2)CCCC1 [Carbetapentane citrate]	0.163 ± 0.0089	0.181 ± 0.0049
CN1CCCN=C1/C=C/c1cccs1 [Pyrantel tartrate]	1.04 ± 0.05	1.03 ± 0.026
C[C@H]1O[C@H](O[C@H]2[C@H](O)[C@@H](O)[C@@H](O[C@H]3[C@H](O)[C@@H](O)C(O)O[C@@H]3CO)O[C@@H]2CO)[C@H](O)[C@@H](O)[C@@H]1N[C@H]1C=C(CO)[C@@H](O)[C@H](O)[C@H]1O (stereo partly drawn) [Acarbose]	0.928 ± 0.072	1.03 ± 0.056
O=C(OCCOCCO)c1ccccc1Nc1cccc(C(F)(F)F)c1 [Etofenamate]	0.988 ± 0.045	0.987 ± 0.061
Clc1ccc(C(c2ccccc2Cl)C(Cl)Cl)cc1 (stereo not drawn) [Mitotane]	1.02 ± 0.035	1.01 ± 0.076
CN(C)CCC[C@@]1(c2ccc(F)cc2)OCc2cc(C#N)ccc21 [Escitalopram]	1.1 ± 0.041	1.01 ± 0.067
